The source of these data is PubChem BioAssay (NCATS).

A short description of experiment [1]: qHTS to identify inhibitors of the type 1 interferon - major histocompatibility complex class I in skeletal muscle: primary screen against the NCATS LOPAC collection (AID 1347405). Put shortly: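 After 24 h at 37 C with compounds (7-point, 1:4.3 dilutions, 46 uM top final) plus 4 ng/ml IFN-beta, luminescence from lytic HiBiT detection was measured. HLA-B*08:01 in C25cl48 myoblasts carried an endogenous C-terminal HiBiT tag; medium lacked dexamethasone.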

Experiment [2] can be described thus: qHTS to identify inhibitors of the type 1 interferon - major histocompatibility complex class I in skeletal muscle: primary screen against the NCATS Pharmaceutical Collection (AID 1347407). In short, it runs like this: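 Compounds […] were added to CRISPR-engineered HLA-B-HiBiT C25cl48 human myoblasts with 4.0 ng/ml IFN-beta. After 24 hrs at 37 C, cells were lysed and HiBiT luminescence measured.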
In general terms: In qHTS, concentration-response curves come from the screen itself.

The nature of experiment [3]: qHTS for inhibitors of adenylyl cyclases using a fission yeast platform: a pilot screen against the NCATS LOPAC library (AID 1347410). In short, it runs like this: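 GFP from fbp1-GFP reporter, read by Acumen laser cytometry, indicates AC inhibition in fission yeast expressing AC9, GNAS and PDE4D2. Cells grown 18 h in the dark at 30C with compounds, final up to 57 uM.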

Experiment [4] deals with Protein phosphatase 1D (Homo sapiens) (UniProt O15297). Briefly: RapidFire Mass Spectrometry qHTS Assay for Modulators of WT P53-Induced Phosphatase 1 (WIP1) (AID 1347424). Put shortly: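 RapidFire mass spectrometry measured dephosphorylated peptide after 5 min room-temperature reaction of 2 uM VEPPL-pS-QETFS with 10 nM WIP1 (50 mM Tris-HCl pH 7.5, 30 mM MgCl2, 0.1 mM EGTA, BSA), following 1 hr compound preincubation; 1 uM isotope-labelled product standard.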
Sequence of Protein phosphatase 1D (Homo sapiens) (O15297 whole entry, looked up): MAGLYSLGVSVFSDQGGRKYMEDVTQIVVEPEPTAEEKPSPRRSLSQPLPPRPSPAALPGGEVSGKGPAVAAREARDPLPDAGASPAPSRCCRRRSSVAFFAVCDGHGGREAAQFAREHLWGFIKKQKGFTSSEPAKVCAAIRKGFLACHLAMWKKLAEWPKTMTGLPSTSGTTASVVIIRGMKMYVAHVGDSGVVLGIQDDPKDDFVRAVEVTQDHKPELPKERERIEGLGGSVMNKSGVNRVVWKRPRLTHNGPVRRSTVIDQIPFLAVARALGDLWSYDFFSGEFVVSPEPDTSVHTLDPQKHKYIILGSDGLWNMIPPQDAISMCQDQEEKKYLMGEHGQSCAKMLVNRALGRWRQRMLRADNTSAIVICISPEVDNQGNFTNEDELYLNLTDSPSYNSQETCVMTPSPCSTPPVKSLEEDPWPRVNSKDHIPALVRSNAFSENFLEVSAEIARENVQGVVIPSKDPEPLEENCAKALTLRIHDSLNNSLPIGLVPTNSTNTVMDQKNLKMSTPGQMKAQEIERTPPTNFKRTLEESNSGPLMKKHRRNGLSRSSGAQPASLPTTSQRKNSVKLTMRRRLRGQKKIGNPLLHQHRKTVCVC

The target is the same in experiment [5]. Kind of experiment: Rhodamine-PBP qHTS Assay for Modulators of WT P53-Induced Phosphatase 1 (WIP1) (AID 1347425). Put shortly:
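The read-out is the change in Rhodamine-PBP fluorescence (f1 - f0, ex 525/em 598 nm) as Pi is released, read each minute for 11 min. Final reaction: 5 nM WIP1, 10 uM phosphopeptide VEPPL-pS-QETFS, 10 uM Rh-PBP, 50 mM Tris-HCl pH 7.5, 30 mM MgCl2. Compound was preincubated with enzyme for 1 hour at room temperature.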

The nature of experiment [6]: Validation qHTS assay for inhibitors of Activation Induced Cytidine Deaminase (AID): UDG Counterscreen signal (AID 1347427). Put shortly:
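Fluorescence at 560 nm excitation, 665 nm emission reports UDG signal after 250 mM NaOH (2x) addition and 30 min. Enzymes (AID 1 uM, UDG 2 U/mL, at 4/3x) preincubated 10 min with compound, then 4 h with 4x 250 nM DJC20/DJC23 substrate at room temperature.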

For experiment [7], the target named is Single-stranded DNA cytosine deaminase (Homo sapiens) (UniProt Q9GZX7). Briefly: Validation qHTS assay for inhibitors of Activation Induced Cytidine Deaminase (AID): AID signal (AID 1347429). Put shortly: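 Compounds (final up to 114 uM) preincubated with AID plus UDG; 250 nM DJC20/DJC23 substrate mix (4x stock) added, 4 hr at room temperature, then NaOH, 30 min. Read 1 fluorescence at 540 nm excitation, 590 nm emission.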
Sequence of Single-stranded DNA cytosine deaminase (Homo sapiens) (Q9GZX7 whole entry, looked up): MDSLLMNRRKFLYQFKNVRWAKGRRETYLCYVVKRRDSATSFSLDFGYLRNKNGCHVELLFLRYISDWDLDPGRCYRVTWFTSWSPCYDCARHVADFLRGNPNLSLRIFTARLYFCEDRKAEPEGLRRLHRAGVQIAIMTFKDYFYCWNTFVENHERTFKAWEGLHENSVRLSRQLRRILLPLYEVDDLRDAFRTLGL

Experiment [8] addresses Calcium and integrin-binding protein 1 (Homo sapiens) (UniProt Q99828). Briefly: Primary qHTS for Identification of Calcium Integrin Binding Protein 1 (CIB1) Competitor (AID 1508620). In short, it runs like this: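 CIB1-GST (1 uM final) and compound incubated 15 min at room temperature before adding FITC-alphaIIb peptide tracer (100 nM final). Competition for binding read by fluorescence polarization (ex 480, em 540) after another 15 min at room temperature.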

Experiment [9] is described as follows: qHTS to identify inhibitors of the type 1 interferon - major histocompatibility complex class I in skeletal muscle: primary screen against the NCATS Mechanism Interrogation Plate v5.0 (MIPE) Libary (AID 1347411). In short, it runs like this:
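Luminescence from CRISPR HiBit-tagged endogenous HLA-B in human myoblasts reported MHC class I level after 24 h of IFN-beta (4 ng/ml) plus compound. Compounds ran as 11-point 1:3 series, top 46 uM final.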

Experiment [10] is described as follows: Secretion counterscreen for inhibitors of the SERCaMP assay screened against the NCATS CANVASS Library (AID 1347390). In short, it runs like this:
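Counterscreen for secretory-pathway interference: after 4 h attachment, SH-SY5Y-GLuc cells were exposed 20 hours to compounds (final 0.001 - 77 uM), then coelenterazine added and GLuc luminescence recorded; Brefeldin A served as control.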
For orientation: Counterscreens check selectivity or assay interference.

Experiment [11] can be described thus: qHTS for activators of Nrf2/ARE signaling pathway screened against the NCATS CANVASS Library (AID 1347391). Put shortly: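 Eleven-point qHTS, 16 h treatment of HepG2 cells carrying an ARE-driven beta-lactamase reporter; CCF4 ratio read (405 nm excitation, 460 and 530 nm emission), with CellTiter-Glo ATP luminescence for viability.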
Experiment [12] in a line: qHTS for activators of dead-cell proteases activity screened against the NCATS CANVASS Library (AID 1347392). In short, it runs like this:
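Luminescent dead-cell protease readout (AAF-aminoluciferin, 15 min, room temperature) after 5 h compound treatment of HepG2 cells (2000/well, pre-attached 18 h). Eleven concentrations.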

The nature of experiment [13]: qHTS for inhibitors of ER calcium dysfunction: SERCaMP assay screened against the NCATS CANVASS Library (AID 1347393). Put shortly: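 Thapsigargin-induced ER calcium depletion drives GLuc-SERCaMP secretion from SH-SY5Y cells; compounds given 16 h beforehand were scored by lowered coelenterazine luminescence after 4 h challenge.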
Experiment [14] can be described thus: Vero-766 cells viability qHTS against the NCATS CANVASS Library: Counterscreen for Zika virus inhibition assay (AID 1347394). Put shortly: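 CellTiter Glo luminescence measured cytotoxicity after 72 h at 37C in uninfected Vero 766 cells, plated at 1000 cells/well. Compounds were applied in an 11-point series. Wells without cells defined 100% inhibition.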
Experiment [15] can be described thus: qHTS for inhibitors of Wild type Zika virus screened against the NCATS CANVASS Library (AID 1347396). In short, it runs like this: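 Luminescent CellTiter Glo read-out of virus-induced cytotoxicity, 72 h post-infection, in Vero 766 cells. Compounds were tested at 11 concentrations; uninfected, vehicle-treated wells defined 100% inhibition.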
Experiment [16] in a line: Viability qHTS for inhibitors of the SERCaMP assay screened against the NCATS CANVASS Library (AID 1347400). Put shortly: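 CellTiter-Glo luminescence measured cytotoxicity after 48 h at 37C of compound treatment (11-point series). Cells were SH-SY5Y-GLuc SERCaMP MJH297 derivatives, seeded at 1000 per well 4 h beforehand.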
The nature of experiment [17]: Redox Reaction Profiling qHTS: Assay Interference Panel against the NCATS CANVASS Library (AID 1347401). In short, it runs like this:
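Redox-cycling liability assessed as DTT-driven conversion of resazurin (5 uM, with 200 uM DTT, HEPES pH 7.3) to fluorescent resorufin. Fluorescence at 525/598 nm measured initially and after 15 min dark incubation.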

Inconclusive results are not listed. Active and inactive are the calls of the source. Calls follow the shape of the dose curve; as a rule, active = well fitted curve in the direction sought with a large enough effect; inconclusive = small, poorly fitted or top-dose-only effect, or another doubt; inactive = no such curve, though single readings can be large; an effect the other way counts as inactive or inconclusive.

Sequence of Calcium and integrin-binding protein 1 (Homo sapiens) (Q99828 whole entry, looked up): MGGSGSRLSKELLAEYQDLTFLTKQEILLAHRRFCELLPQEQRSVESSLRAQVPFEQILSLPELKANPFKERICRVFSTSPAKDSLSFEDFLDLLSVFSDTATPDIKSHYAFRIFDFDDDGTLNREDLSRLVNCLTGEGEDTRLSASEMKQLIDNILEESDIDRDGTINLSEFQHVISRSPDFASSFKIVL

Consider `CN1Cc2c(N)cccc2C(c2ccccc2)C1` (centres undefined), for which the outcome in [1], in experiment [2], in [3], in [4], in experiment [5] and in experiment [6] was inactive. In experiment [7], the compound was called inactive. In addition, the Potency entry in experiment [8] is “inactive”.

On to `CO[C@@H]1COCC[C@@H]1N[C@@H]1CC[C@@](C(=O)N2CCc3ncc(C(F)(F)F)cc3C2)(C(C)C)C1`, for which the Potency entry in [9] and in experiment [8] was “inactive” throughout.

As to `C/C=C/C=C/C(CC(=O)O)Nc1ccc(C=O)cc1` (centres undefined), the result in experiment [10], in [11], in experiment [12], in experiment [13], in [14] and in [15] was inactive. Further, the compound was called inactive in experiment [16] and in [17]. Also, the Potency entry in [8] is “inactive”.

On to `CC1(C)CCC(C)(C)c2cc3c(cc21)Sc1ccccc1N=C3c1ccc(C(=O)O)cc1`, for which, in [8], the Potency entry is “inactive”.

For `Cc1cc(C)c(S(=O)(=O)N(Cc2ccc(-c3cccc(S(C)(=O)=O)c3)cc2)Cc2ccc(C(F)(F)F)o2)c(C)c1`, in [8], the Potency result was “inactive”.

With `CC(=O)C1CCC2(C)C3=C(CCC12C)C1(C)CCC(=O)C(C)(C)C1CC3` (centres undefined), the Potency result in [8] was “inactive”.

For `COC1=CC(=O)O[C@@H](CCc2ccccc2)[C@@H]1O`, the Potency result in [8] was “inactive”.

`COc1ccc2cc(OCC3(C(=O)O)CN(C(=O)c4ccc(F)cc4)C3)ccc2c1`: the Potency entry in experiment [8] was “inactive”.

As for `COC(=O)[C@]12C(=O)C(C)=C(O)[C@@]1(C)C(C)=CC1[C@@]34CC[C@@H](OC(C)=O)C(C)(C)C3[C@H](C[C@]12C)OC4=O` (some centres undefined), in [8], the Potency result is “inactive”.

As for `CN(C)c1cccc(-c2c3c(=O)n(-c4ccccc4Cl)[nH]c3cc(=O)n2C)c1`, the Potency result in experiment [8] was “inactive”.

Turning to `CC(=O)O[C@H]1C[C@@H]2[C@]3(CC[C@]4(C)[C@@H](C5(C)CCC(C(C)(C)O)O5)[C@@H](O)C[C@@]24C)C[C@@]32CC[C@H](O[C@@H]3OC[C@@H](O)[C@H](O)[C@H]3O)C(C)(C)[C@H]12` (some centres undefined), the Potency entry in experiment [8] is “inactive”.

On to `CC(C)(O)C1=CCC23COC(C2)C(O)(C(=O)O)CCC13` (centres undefined), for which the Potency entry in experiment [8] was “inactive”.

In the case of `CC1(C)CCC[C@@]2(C)[C@H]1[C@H](O)C=C1COC(=O)[C@@]12O`, the Potency result in [8] was “inactive”.
